Test results: PubChem BioAssay (NCI)
The panel holds about 83,000 compounds, 20% with a hit somewhere; the sample as a whole holds those more often.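 Assay: single dose, 48 h. Readout: percent growth (0 = no net growth; negative = cell death). Active: <10.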 A number with no mark means an inactive call. Activity calls are given as the source filed them.

These compounds were tested on HL-60(TB) leukemia (assay: NCI-60 one-dose screen, 48 h (100 = growth as untreated, 0 = no growth, -100 = all killed)). Details: 10 µM unless noted.

SMILES	growth
Cc1ccc2c(N)c(C(=O)Nc3ccc(-c4ccccc4)cc3)sc2n1	38.7%
Cn1cc(-c2cc(N)n3nc(-c4c[nH]c5ccc(Cl)cc45)cc3n2)c2cc(Br)cnc21	-60.4% (active)
Cc1ccc(-c2cc(-c3cc4ccccc4nc3Cl)[nH]c(=S)n2)cc1	11.6%
Cc1ccc(Cl)cc1NC(=O)N/C(N)=N/c1nc2ccccc2s1	-44.9% (active)
CCOC(=O)c1ccc(NC(=O)CSC(CC(=O)c2sc(Nc3ccccn3)nc2C)c2ccccc2F)cc1 (stereo not drawn)	2.8% (active)
O=C(c1ccc(OCCN2CCOCC2)cc1)C1[C@H](c2ccc(Cl)cc2)[C@@H](c2ccccc2)NC12C(=O)Nc1ccc(Br)cc12 (stereo partly drawn)	-28.5% (active)
O=C1NC(=O)/C(=C/c2ccccc2OCc2cc3ccccc3nc2Cl)S1	99%
COc1cccc(-c2ccc(/C=N/NC(=O)c3[nH]c4ccc(Br)cc4c3-c3ccccc3)s2)c1	-28.2% (active)
O=C(NO)c1ccc(CNC(=O)[C@H]2Cc3c([nH]c4ccccc34)[C@H](c3ccccc3)N2)cc1	0.371% (active)
COc1ccc(-c2nc(-c3ccccc3)c(-c3ccccc3)n2-c2ccc(S(=O)(=O)Nc3ncccn3)cc2)cc1OC	89%
N#Cc1ccc(-c2nn(-c3ccc(C(=O)O)cc3)cc2CNc2ccc(Oc3ccccc3)cc2)cc1	34.4%
Cc1ccccc1NC(=O)c1cccc(NC(=O)CCl)c1	19%
OCCNc1oc(-c2ccccc2)nc1[P+](c1ccccc1)(c1ccccc1)c1ccccc1	-29.6% (active)
